Shown are actives, neighbours in structure and some others; about 1.9% of the full set was active somewhere.
CXXC DNA block: inhibitors of human MLL CXXC domain-DNA interaction | hit rate 0.037% among 290,000 | AID 2662 | Potency, µM (highest dose often 115 µM), most hits filed as inhibitors | MLL-CXXC / FITC-HOXA9 DNA fluorescence polarization | Q03164; active means well fitted inhibition curve with a large enough effect in the polarisation, with a control signal flat, not every such curve was filed as active; inconclusive means small, poorly fitted or top-dose-only effect, or effect the other way, or a change in a side signal; inactive means no such curve, though single readings can be large or run the other way; the % refers to the polarisation
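Purified MLL-CXXC (added from a 7 uM solution) was preincubated 5 min at ambient with pinned compounds in 50 mM Tris-HCl pH 7.5, 50 mM NaCl, 1 mM DTT, 0.05% BSA. Fluorescein-labeled HOX-A9 DNA (50 nM solution) followed, 30 min, then polarization read.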
Menin MLL FP TR: displaces Texas Red mutant MLL peptide from human menin | Menin + Texas Red MLL mutant peptide, fluorescence polarization | hit rate 0.23% among 270,000 | Potency, µM (highest dose often 61.6 µM), hits mostly inhibitors; active means well fitted inhibition curve with a large enough effect in the polarisation, with a control signal flat, not every such curve was filed as active; inconclusive means small, poorly fitted or top-dose-only effect, or effect the other way, or a change in a side signal; inactive means no such curve, though single readings can be large or run the other way; the % refers to the polarisation
Target sequence (O00255 whole entry, looked up): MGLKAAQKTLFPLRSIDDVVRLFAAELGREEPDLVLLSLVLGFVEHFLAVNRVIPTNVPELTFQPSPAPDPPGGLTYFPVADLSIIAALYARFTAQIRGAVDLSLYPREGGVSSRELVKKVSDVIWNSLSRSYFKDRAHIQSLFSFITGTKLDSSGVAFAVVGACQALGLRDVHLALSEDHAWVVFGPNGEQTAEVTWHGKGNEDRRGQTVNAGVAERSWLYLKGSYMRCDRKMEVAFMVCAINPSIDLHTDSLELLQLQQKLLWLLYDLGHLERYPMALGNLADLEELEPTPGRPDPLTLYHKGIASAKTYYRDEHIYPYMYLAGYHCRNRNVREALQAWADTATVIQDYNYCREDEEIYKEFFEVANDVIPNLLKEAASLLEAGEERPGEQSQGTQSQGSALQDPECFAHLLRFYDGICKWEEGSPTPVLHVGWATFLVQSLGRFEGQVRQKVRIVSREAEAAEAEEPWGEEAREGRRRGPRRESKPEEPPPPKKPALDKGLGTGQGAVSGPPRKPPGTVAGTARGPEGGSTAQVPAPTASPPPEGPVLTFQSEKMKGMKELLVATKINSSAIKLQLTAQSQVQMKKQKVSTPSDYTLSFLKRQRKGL
PINK1 modulator: modulators of PINK1 expression; PINK1 immunofluorescence, high-content cytometry, 24 h; hit rate 0.2% among 410,000; Potency, µM (series often up to 76.6 µM), hits mostly activators; AID 624263; active means well fitted activation curve with a large enough effect; inconclusive means small, poorly fitted or top-dose-only effect; cell line not stated here; further: nearly all actives have a fitted effect of over 65% in size
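PINK1 protein, normally rapidly degraded, was detected by immunofluorescence after 24 hour compound treatment of a stable cell line. Titration data (5 concentrations) came from laser-scanning cytometry, with CCCP-treated wells as controls.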
ClpP mod: qHTS Assay for Activators of ClpP; ATP-dependent Clp protease proteolytic subunit (Bacillus subtilis (strain 168)), P80244; purified B. subtilis ClpP, FRET peptide cleavage, 20 min; Potency, µM (series often up to 57.5 µM); hit rate 1.9% among 340,000; active means well fitted falling curve with a large enough effect; inconclusive means small, poorly fitted or top-dose-only effect; inactive means no such curve, though single readings can be large or run the other way; further: the source files actives as falling curves though it sought activators and does not explain the sign; nearly all actives have a fitted effect of over 65% in size
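Buffer: 100 mM Tris/HCl pH8, 100 mM KCl, 0.05% low protease BSA, 2.5% glycerol, 0.01% Tween-20. ClpP 10 microg/mL final; 20 min RT; delta FRET normalized to ADEP and DMSO controls.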
Menin-MLL FL inh: inhibitors of human menin-MLL interaction, wild-type MLL peptide. FP activity change, % at 61.4 µM. 290,000 tested, under 10 active. Fluorescence polarization, fluorescein-MLL peptide displacement from menin. AID 1766; active means well fitted curve in the direction sought with a large enough effect in the polarisation, not every such curve was filed as active; inconclusive means small, poorly fitted or top-dose-only effect, or effect the other way, or a change in a side signal; inactive means no such curve, though single readings can be large or run the other way; the % refers to the polarisation
Epigenetic reg: regulators of epigenetic silencing causing reporter derepression in mouse cells | murine LDR cells, GFP reporter derepression, 30 h | Potency, µM (titrated, usually from 53.9 µM), most hits filed as activators | hit rate 0.2% among 280,000; active means well fitted activation curve with a large enough effect; inconclusive means small, poorly fitted or top-dose-only effect; further: nearly all actives have a fitted effect of over 60% in size
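Derepression of a silenced CMV-GFP reporter in murine LDR cells is scored by enumerating GFP-positive cells with a laser-scanning microplate cytometer after 30 hours of treatment at 37 C.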
Numbers stand for hits; . = inactive; ? = inconclusive; / = not tested or not shown; ! = a repeat was not active; [ ] = another dose, or the depositor's remark.

SMILES | CXXC DNA block | Menin MLL FP TR | PINK1 modulator | ClpP mod | Menin-MLL FL inh | Epigenetic reg
COc1cc(N2CCCC2)c(OC)cc1/C=C1/NC(=S)NC1=O | ? | . | ? | . | ? | 16µM
COC(=O)C1(C)CN(S(=O)(=O)c2ccc(C)cc2)c2cc(OC)ccc2C1=O (stereo unspecified) | . | . | . | 12.6µM | . | .
O=C(CSc1nc2ccc([N+](=O)[O-])cc2[nH]1)NC1CCCCCC1 | . | . | 14.1µM | . | . | .
CC(=O)Oc1cccc(C(=O)Nc2ccc3c(c2)C(=O)N(CC2CCCO2)C3=O)c1 (stereo unspecified) | . | / | . | 31.6µM | / | /
COc1ccccc1C1CN(CC(=O)NCC2OCCc3ccccc32)Cc2ccccc2O1 (stereo unspecified) | / | / | . | / | / | /
COC(=O)C1(C)CCc2cc(OC)ccc2C1=O (stereo unspecified) | . | . | . | . | . | .
Cc1cccc(C2Nc3ccccc3C(=O)N2CCc2ccccc2)n1 (stereo unspecified) | . | . | . | 17.8µM | . | .
COc1ccc(CN2CCOc3ccc(CN4CCCCC4CO)cc3C2)c(OC)c1 (stereo unspecified) | / | / | . | / | / | /
Cc1ccc(CSc2ncc(Cl)c(C(=O)Nc3sc4c(c3C(N)=O)CCCC4)n2)cc1 | / | / | . | . | / | ?
CN1CC2=Cc3ccccc3OC23Oc2ccccc2C=C3C1 | . | . | . | 3.55µM | ? | ?
COc1cc2c(cc1OC)C1=NC(=O)CN1C(SCc1ccccc1C)=N2 | . | / | / | 18µM | . | ?
COc1cccc(CN2CCCC(c3nc(-c4ccncc4)ncc3-c3ccccc3)C2)c1O (stereo unspecified) | / | / | . | / | / | /
COc1cc(C2Nc3ccccc3C(=O)N2Cc2ccco2)cc(OC)c1OC (stereo unspecified) | / | / | . | . | / | /
Cc1ccc(S(=O)(=O)c2c(N)n(NC(=O)c3ccccc3C)c3nc4ccccc4nc23)cc1 | . | ? | . | 32µM | . | .
c1nc2sc3c(c2c2nnnn12)CCCC3 | . | . | . | 15.8µM | . | .
CCOc1ccc(S(=O)(=O)NCc2ccc(C)cc2)c2cccnc12 | . | . | . | 32µM | . | .
CCOC(=O)C(c1ccc(OC)c(OC)c1)C1c2ccccc2C=C(C)N1C(=O)OC (stereo unspecified) | / | .[11.7 µM] | / | / | .[11.7 µM] | /
Cc1ccc(Cl)cc1NC(=O)c1oc2ccc(S(=O)(=O)N(C)C3CCCCC3)cc2c1C | / | / | . | ? | / | .
O=C(CSc1nc2ccccc2s1)N1N=C(c2cccs2)CC1c1ccc(F)cc1 (stereo unspecified) | . | . | . | 28µM | . | .
CCCN(CCC)C(=O)Cn1c(=O)n(-c2cccc(OC)c2)c(=O)c2c3c(sc21)CCCC3 | / | / | . | . | / | .
Cc1ccccc1Cn1c(=O)n(CC2CCC(C(=O)N3CCC(C)CC3)CC2)c(=O)c2sccc21 (stereo unspecified) | / | / | . | . | / | .
CC1CCN(c2ccc3c(c2)S(=O)(=O)c2cccc(C(=O)NC4CC4)c2C3=O)CC1 | / | / | . | . | / | /
C=CC(=O)N(CCC)C(c1ccccc1)c1ccccc1OC (stereo unspecified) | / | / | . | . | / | /
O=C(OCC(=O)N1CCOCC1)c1cc2ccccc2oc1=O | / | / | . | . | / | /
COc1cccc(C(=O)Nc2ccc3c(c2)C(=O)N(CC2CCCO2)C3=O)c1 (stereo unspecified) | . | / | . | . | / | /
SMILES | CXXC DNA block | Menin MLL FP TR | PINK1 modulator | ClpP mod | Menin-MLL FL inh | Epigenetic reg
CCC1(C2CCN(C(=O)c3ccccc3C)CC2)NC(=O)N(CCc2scnc2C)C1=O (stereo unspecified) | / | / | . | / | / | /
COC(=O)c1cc(C#N)c(NCc2ccccc2)nc1C | . | . | . | 31.6µM | . | .
Cc1c(/C(O)=C2/C(=O)C(=O)N(CCN3CCOCC3)C2c2cccs2)cnn1-c1ccccc1 (stereo unspecified) | . | . | . | 11µM | . | .
FC(F)(F)c1ccc(N2CCN(c3ncnc4c3nnn4Cc3ccccc3)CC2)nc1 | . | . | 11µM | ? | . | .
Cc1ccccc1Cc1c(C)nc2c(C(=O)NCc3ccc4c(c3)OCO4)cnn2c1C | . | . | . | . | . | .
CCC1(CC)NC(=O)N(CC(=O)Nc2ccc(OCc3ccccc3)cc2)C1=O | / | / | . | . | / | /
COc1ccc(C(=O)N2CCN(C)C(C)C2)cc1OC1CCN(C(C)=O)CC1 (stereo unspecified) | . | / | . | . | / | /
N/C(=N\OC(=O)c1ccc(Cl)cc1)c1nonc1N | . | . | 7.94µM | . | . | .
COc1ccc(-c2cc(-c3ccccc3)nc(SCC(=O)Nc3nccs3)c2C#N)cc1 | . | ? | ? | 28µM | . | ?
CCCCOC(=O)c1sc2nc(C)cc(C)c2c1N | . | / | . | / | . | .
C/C(=N\O)c1ccc2c3c([nH]c2c1)CCCC3 | . | . | . | 15.8µM | ? | .
Fc1ccccc1-c1nc(N2CCN(c3cccc(Cl)c3)CC2)c2ccccc2n1 | / | / | . | 31.6µM | / | .
CN(c1ncnc2c1c(-c1ccccc1)cn2-c1ccc(F)cc1)C1CCCCC1 | / | / | . | 28µM | / | .
O=C(NN=C1CCC(c2ccccc2)CC1)c1ccccc1-n1cccc1 (stereo unspecified) | . | . | . | 32µM | . | .
COc1ccc(NC(=O)Cn2c(=O)n(-c3ccccc3)c(=O)c3ccc(C(=O)NCc4ccc5c(c4)OCO5)cc32)cc1 | / | / | . | . | / | .
Cc1cccnc1-c1cccc2c1OC(CNC(=O)Cc1c(C)noc1C)C2 (stereo unspecified) | / | / | . | / | / | /
CC(=O)Nc1cccc(NC(=O)CSc2nc(=O)n(CCN3CCOCC3)c3c2CCC3)c1 | / | / | . | ? | / | /
O=S(=O)(c1ccc(-c2cnc(C3CC3)o2)cc1)N1CCN(c2ccccc2F)CC1 | / | / | . | 28µM | / | .
CCOC(=O)c1cc(C#N)c(N)nc1C | . | . | . | 22.4µM | . | .
C=CCNc1oc(-c2ccc(OC)cc2)nc1C#N | . | . | . | . | . | .
Cc1nn(C)cc1CN1CCOc2ccc(CN3CCC(Oc4cccnc4)CC3)cc2C1 | / | / | . | / | / | /
CCOC(=O)c1cnn(-c2nc(-c3ccc(C)cc3)cs2)c1C(F)(F)F | . | . | . | 31.6µM | . | .
Cc1ccc(-n2ncc3c(N(C)Cc4ccccc4)ncnc32)cc1 | / | / | . | 31.6µM | / | .
Cc1ccc(CN2CCC(=O)N(Cc3ccccn3)CC2)c(C)c1 | / | / | . | / | / | /
CCC1(C2CCN(Cc3ccccc3Cl)CC2)NC(=O)N(CC2COc3ccccc3O2)C1=O (stereo unspecified) | / | / | . | / | / | /
c1ccc(-n2nnnc2SCc2cn3cccnc3n2)cc1 | . | . | ? | 25µM | . | .
Cc1cccc(/C=N/NC(=O)c2cc3c(s2)-c2ccccc2CC3)c1 | . | . | . | 28µM | . | .
COc1ccc2c(c1)OC(C)CN(CC(=O)NCc1cn[nH]c1-c1ccc(F)cc1)C2 (stereo unspecified) | / | / | . | / | / | /
COc1ccc(N2CC(NC(=O)/C=C\c3ccc(OC)c(OC)c3)CC2=O)cc1 (stereo unspecified) | / | / | . | 31.6µM | / | .

Source: PubChem (National Center for Advancing Translational Sciences (NCATS))
